# Measured values reported in ChEMBL document CHEMBL1157539, “Thousands of chemical starting points for antimalarial lead identification” (Nature, 2010).
# How the values were obtained:
# Assay type in all cases: functional
# [1] = tested on: Plasmodium falciparum; experiment: GSK_TCMDC: Inhibition of Plasmodium falciparum 3D7 in whole red blood cells, using parasite LDH activity as an index of growth. Test compounds present at 2uM
# [2] = tested on: Plasmodium falciparum; experiment: GSK_TCMDC: Inhibition of Plasmodium falciparum Dd2 in whole red blood cells, using parasite LDH activity as an index of growth. Test compounds present at 2uM
# [3] = tested on: HepG2; experiment: GSK_TCMDC: Percent inhibition of human HepG2 cell line. Test compounds present at 10uM.
SMILES,Inhibition [1],Inhibition [2],Inhibition [3]
O=C(/C=C/c1ccc(Cl)c(Cl)c1)NCCCCCN1CCC(NC(=O)c2ccc([N+](=O)[O-])cc2)CC1,100%,6%,36%
O=C(/C=C/c1ccc(Cl)c(Cl)c1)NCCCCCCN1CCCN(C(=O)Nc2cc(Cl)cc(Cl)c2)CC1,98%,2%,26%
CN(CCN)Cc1cccc(-c2cccc(-c3nc4cc(C(F)(F)F)ccc4[nH]3)c2)c1.O=C(O)C(F)(F)F,99%,98%,22%
O=C(NCCCCCN1CCC(c2c[nH]c3ccccc23)CC1)Nc1cccc(I)c1,99%,11%,70%
O=C(Cn1nc(Br)nc1[N+](=O)[O-])NCC1CCCCC1,96%,57%,0%
CC(C)(C)c1ccc(CN2CCC(NC(=O)c3ccc(-c4cccc(C(F)(F)F)c4)s3)CC2)cc1.O=C(O)C(F)(F)F,100%,96%,97%
CCOc1ccc2[nH]c(C)cc(=NN=Cc3ccccc3F)c2c1,100%,99%,0%
COc1ccc(C(=O)N2CCC3(CC2)C(=O)N(CC(=O)NC2CCCCC2)CN3c2ccccc2)c(OC)c1,100%,99%,4%
COc1ccc(N2CCN(CCCC/C=C/c3ccc(NC(=O)c4cc(Cl)cc(Cl)c4)cc3)CC2)c(OC)c1,99%,39%,20%
N#Cc1cccc(Nc2cc(C(F)(F)F)nc(Nc3ccccc3)n2)c1.O=C(O)C(F)(F)F,92%,17%,7%
Fc1ccc(Nc2ccnc3cc(-c4ccc(CN5CCOCC5)o4)ccc23)c(Cl)c1,100%,100%,42%
CC(=NNC(S)=NCCc1ccccc1)c1ccccn1,100%,99%,73%
COc1ccc(CNC2CCN(C)CC2)cc1-c1ccc(S(=O)(=O)NCCc2ccccn2)s1.O=C(O)C(F)(F)F,100%,12%,6%
COc1ccc(C2(CNCC(O)c3cccc([N+](=O)[O-])c3)CCCC2)cc1OC (configuration not stated),93%,85%,10%
O=c1ccccn1CCCC1CCCCN1 (configuration not stated),96%,0%,0%
O=C(N[C@@H](Cc1ccccc1)C(=O)NCCN1CCCCC1)c1ccc(O)c(-c2ccc(Cl)c(Cl)c2)c1,99%,97%,6%
N#Cc1c(-c2ccccc2)cn2c1[nH]c(=O)c1ccccc12,92%,95%,0%
COc1cccc(C=NN=c2cc(C)[nH]c3ccccc23)c1,100%,46%,16%
Cl.O=C(Nc1ccc2c(c1)CCN(C1CCC1)CC2)c1ccc(-n2ccnc2)cn1,92%,0%,8%
Cc1nc(C)c(-c2ccc(C(=O)c3ccc(Cl)cc3)cc2)c(O)c1Cl,98%,95%,0%
Cc1ccc(-c2nc3ccccc3o2)cc1NCc1cc(Cc2ccccc2)ccc1O,82%,50%,45%
Cc1cccc2nc(-c3ccc(-c4ccc(NC(=O)Nc5ccc(Cl)c(Cl)c5)cc4)cc3)[nH]c12,100%,100%,37%
NCCC(=O)Nc1ccc(-c2cnc3[nH]cc(-c4ccc(C(=O)O)cc4)c3c2)cn1.O=C(O)C(F)(F)F,99%,67%,0%
COc1cc2nc(N3CCC(CNC(=O)c4ccc(-c5ccc(C(=O)N(C)C)cc5C)cc4)CC3)nc(N3CCN(C)CC3)c2cc1OC,88%,84%,26%
CN(C)c1ccc(CN2CCC(NC(=O)c3ccc(-c4cccc(C(F)(F)F)c4)s3)CC2)cc1.O=C(O)C(F)(F)F,97%,40%,90%
Cc1cc(CN2CCC(Nc3ncc(-c4ccsc4)c4nc(C(F)(F)F)ccc34)CC2)no1.Cl,81%,67%,8%
Cn1c(N)c(N=O)c(=O)[nH]c1=O,97%,82%,58%
COc1ccccc1NC(=S)N/N=C/c1ccc(O)cc1O,89%,80%,35%
CC(C)N1CCC(N(Cc2ccc(-c3ccc(C(F)(F)F)cc3)cc2)C(=O)Cn2c(CCc3cccc(F)c3F)cc(=O)c3c2CCC3)CC1.O=C(O)C(O)C(O)C(=O)O,100%,62%,30%
